AI-2 QS mod: modulates the Vibrio harveyi AI-2 quorum sensing system | Vibrio harveyi JMH597 AI-2 luminescence/OD600 ratio, 9 h; active compounds read low; strain lacks LuxN and CqsS sensors; 0 = neutral-control median | AID 2094 | activity change, % at 7.5 µM | 300,000 compounds, 0.4% hits; in the data active = activity change below about -75%, passing the limit was not always enough;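 note: luminescence divided by OD600 gain over 9 h not by final OD600 alone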
Mot1-301 SUMO: SUMOylation pathway inhibition by Mot1-301 growth rescue; growth rescue, % at 18.8 µM; 320,000 compounds, 1% hits; S. cerevisiae Mot1-301 growth rescue, ATP luminescence, 38.5C; percent above DMSO median, 100 means doubled;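 active = every valid replicate shows activation above 250% relative to neutral control wells; inactive = the rest, any valid replicate at or below 250%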;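 note: OY570 slx delta 5 strain wells were the positive control but not used for scaling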
HIF activator: HIF pathway transcriptional activation; AID 1910; U2OS HRE-luciferase reporter, luminescence; normalized: DMSO 0%, desferrioxamine 100%; activation, % at 7.5 µM (by protocol); 300,000 compounds, 0.32% hits;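 active = mean activation of at least 10% of the iron chelator positive control signal, with at least half of replicates also reaching 10%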
ALR inh: inhibitors of human sulfhydryl oxidase ALR | P55789 | purified ALR, DTT oxidation, H2O2 HRP-luminol luminescence | inhibition, % (concentration not given with the values) | 290,000 compounds, 3.8% hits | AID 485317;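 active = mean replicate inhibition above about 79%, with every replicate also reaching it, limit read from the data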
Target sequence (P55789 whole entry, looked up): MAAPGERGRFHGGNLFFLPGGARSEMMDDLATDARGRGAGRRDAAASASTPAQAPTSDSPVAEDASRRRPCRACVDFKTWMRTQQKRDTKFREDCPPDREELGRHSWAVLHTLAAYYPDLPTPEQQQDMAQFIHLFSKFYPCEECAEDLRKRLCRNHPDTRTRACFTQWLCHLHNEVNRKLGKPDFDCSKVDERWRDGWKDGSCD
* hit, by the source's call; i = inactive; nt = not tested or not shown. Hits are enriched below; roughly 4.8% of the tested compounds scored in any of these assays.

SMILES | AI-2 QS mod | Mot1-301 SUMO | HIF activator | ALR inh
Cn1c(N)c(C(=O)COC(=O)Cc2cccc(C(F)(F)F)c2)c(=O)n(C)c1=O | nt | -13 | nt | -1
O=C(O)c1cc(O)ccc1N=Nc1ccccc1 | 2 | 0 | 0 | 3
Nc1nonc1C(=Nc1ccccc1)NO | 22 | -4 | 0 | 53
COC(=O)CCC(=O)CN | 12 | -8 | 0 | 2
COc1ccc(N2CCN(C(CNC(=O)c3ccco3)c3cccnc3)CC2)cc1 (stereo unspecified) | 7 | 9 | 0 | 89*
Cc1ccc(NC(=O)CSc2nc(N)c(-c3ccccc3)c(=O)[nH]2)cc1Cl | 2 | 372 | 0 | 98*
O=C(CCNS(=O)(=O)c1ccc2nsnc2c1)N1CCN(c2ccncc2)CC1 | nt | -10 | nt | 3
CCOC(=O)Nc1ccc2c(c1)ncn2C1CCCCC1 | 28 | 0 | 2 | 84*
COc1ccc(/C=N/NC(=O)CNC(=O)c2cccs2)cc1 | -73 | 292 | 0 | -3
CCn1c(SCC(=O)c2ccccc2)nnc1-c1cccnc1 | 7 | 5 | 1 | 91*
CC(=O)Nc1ccc(SCC(=O)N(C)C2CCS(=O)(=O)C2)cc1 (stereo unspecified) | 4 | 3 | -1 | 98*
Cc1cccc(-n2c(N)cc(=O)nc2SCC(=O)Nc2ccccc2)c1 | 20 | -3 | 0 | 98*
CN(C)c1ccc(N=c2sc3ccccc3n2C)cc1 | 13 | 129 | -34 | 99*
Cc1nnc(SCC(=O)NCCC2=CCCCC2)[nH]c1=O | nt | 4 | nt | -1
N/C(=N\OC(=O)C(c1ccccc1)c1ccccc1)c1cccnc1 | 18 | 280 | 72* | -1
COC(=O)c1ccc(NC(=O)CSc2nc3ccccc3c(=O)[nH]2)cc1 | 1 | 142 | 0 | -22
COc1cc(NC(=O)C2CCCN(S(=O)(=O)c3cnc[nH]3)C2)cc(OC)c1 (stereo unspecified) | 19 | -12 | nt | 98*
CCn1c(C)nc2cc(C(=O)NNC(=S)NC(=O)c3ccc(OC)cc3)ccc21 | -85* | 7 | 2 | 37
CCN(CC)S(=O)(=O)c1cccc(NC(=O)CNc2cccc(S(=O)(=O)N3CCOCC3)c2)c1 | 5 | 11 | 1 | 9
CSc1nc(Cl)cc(Nc2ccc(O)cc2)n1 | 5 | -1 | 1 | 99*
CCc1ccc(CN2CCCC(CCC(=O)N3CCN(c4ccccn4)CC3)C2)o1 (stereo unspecified) | 12 | 392 | 0 | nt
CCc1ccc(/C=C/C(=O)c2cc(Br)ccc(=O)c2O)cc1 | 11 | 18 | 0 | 36
COc1ccc(CN2CSC(=S)N(Cc3ccccc3)C2)cc1 | 11 | 113 | 0 | -2
CC1=C(C(=O)NC2CCCc3c2cnn3-c2ccc(F)cc2F)OCCO1 (stereo unspecified) | 8 | 31 | 0 | 89*
O=C(Nc1ccc(S(=O)(=O)Nc2ncccn2)cc1)c1cnc(Cl)c(Cl)c1 | 1 | -12 | -1 | -9
SMILES | AI-2 QS mod | Mot1-301 SUMO | HIF activator | ALR inh
CN(C)c1ccc(/C=C2\CCCCC2=O)cc1 | -33 | -1 | 1 | 91*
Nc1ccccc1Sc1c[nH]c2ccccc12 | -6 | -14 | 1 | 99*
COc1ccc(NC(=O)CC2C(=O)Nc3ccccc3N2CC(=O)N2CCCC2)cc1 (stereo unspecified) | nt | 5 | nt | 98*
O=C1CC(c2ccccc2)CC(O)=C1C=NCCN1CCNCC1 (stereo unspecified) | 23 | -8 | -1 | -19
Cc1ccc(Sc2c([N+](=O)[O-])ncn2C)cc1 | 16 | -19 | 0 | 98*
CC(C)(C)C(=O)Nc1ccc(NC(=O)C(C)(C)C)cc1 | 24 | 12 | 1 | -4
Cc1ncc(CO)c(CNc2ccc(-c3nc4ccccc4[nH]3)cc2)c1O | 19 | 475 | -29 | 98*
CCOc1ccccc1CN1CCNC(=O)C1CC(=O)NCc1nc(C)cs1 (stereo unspecified) | 7 | -6 | 0 | -13
CCOc1cc(/C=C2\SC(=S)N(NS(=O)(=O)c3ccc(C)cc3)C2=O)ccc1O | 114 | 33 | 0 | 99*
CN1C(=O)Cc2cc(S(=O)(=O)N3CCN(c4ccccc4F)CC3)ccc21 | 14 | 20 | 0 | 9
O=C(C[n+]1cc(-c2ccc(Cl)cc2)n2c1CCC2)Nc1nc(-c2ccccc2)cs1 | 1 | -25 | 0 | 94*

Screening data deposited in PubChem by Broad Institute.
